Only some compounds are listed: those with a hit (about 7.3% of all), similar ones and a draw of the others.
IP6K1 inh = inhibitors of human IP6K1. Q92551. IP6K1 kinase, ADP-Glo luminescence, 2 h; active compounds read low. activity change, % (series mostly up to about 58 µM). 140,000 tested, 0.81% active. AID 1645851; in the data active = activity change below about -25%
Target sequence (Q92551 whole entry, looked up): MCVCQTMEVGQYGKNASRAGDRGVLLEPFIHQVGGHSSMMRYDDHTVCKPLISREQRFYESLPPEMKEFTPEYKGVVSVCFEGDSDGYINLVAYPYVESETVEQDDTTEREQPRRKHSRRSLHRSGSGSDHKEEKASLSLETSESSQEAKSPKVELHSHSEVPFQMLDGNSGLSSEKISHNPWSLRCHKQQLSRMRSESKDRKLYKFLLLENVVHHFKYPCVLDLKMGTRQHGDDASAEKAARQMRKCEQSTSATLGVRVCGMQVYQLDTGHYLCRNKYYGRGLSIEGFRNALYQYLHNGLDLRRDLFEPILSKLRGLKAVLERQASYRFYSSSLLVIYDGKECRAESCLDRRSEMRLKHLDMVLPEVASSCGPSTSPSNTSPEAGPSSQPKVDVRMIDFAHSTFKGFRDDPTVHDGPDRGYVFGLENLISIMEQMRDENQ
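ADP-Glo luminescence measures ADP made by human IP6K1 during a 2 h RT reaction with ATP/IP6 (mix at 1.3 mM/130 uM); top library doses 57.5 and 19.1 uM final.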
SNCA viab count = reduces viability of HEK-293 SNCA reporter cells. Potency, µM (highest dose often 57.1 µM), for the others: at the highest dose activity change, negative = cytotoxicity, actives largely listed as cytotoxic. HEK-293-SNCA-luc viability, GF-AFC fluorescence, 24 h. 150,000 tested, 0.12% active. AID 1671193;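 also: potency is read from the fitted curve at half-maximal effect; 0% = DMSO-treated cells and -100% = medium-only wells without cells; nearly all actives have a fitted effect of over 30% in size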
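Cytotoxicity counterscreen: after 24 h compound treatment of genome-edited SNCA-luciferase HEK-293 cells, live-cell protease substrate GF-AFC read by fluorescence after 30 min; activity scaled between DMSO (0%) and medium-only (-100%), curves Hill-fitted.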
3T3 cytotox = cytotoxic compounds in NIH 3T3 cells; NIH 3T3 viability, CellTiter-Glo ATP luminescence, 48-72 h; Potency, µM (highest dose often 96.7 µM), without a hit: at the highest dose activity change, negative = cytotoxicity, usual class: inhibitors; 94,000 tested, 4.3% active; also: potency is read from the fitted curve at half-maximal effect; nearly all actives have a fitted effect of over 55% in size
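NIH 3T3 cells at 400 cells/well received 23 nL of compound by pintool and were incubated 48 or 72 h at 37 °C. Viability was read as ATP-coupled CellTiter-Glo luminescence.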
SNCA expr inhib = inhibitors of alpha-synuclein (SNCA) gene expression; 140,000 tested, 0.17% active; HEK-293 SNCA-luciferase knock-in, luminescence, 24 h; Potency, µM (series often up to 57.2 µM), for inactives: top-dose activity change, negative = inhibition, usual class: inhibitors;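 also: potency is read from the fitted curve at half-maximal effect; plate controls were DMSO cells for no effect and cell-free wells for full effect; nearly all actives have a fitted effect of over 45% in size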
HEK cytotox = cytotoxic compounds in HEK 293 cells; HEK 293 viability, ATP luminescence (CellTiter-Glo), 48-72 h; Potency, µM (doses to about 115 µM), inactives show at the highest dose activity change, negative = cytotoxicity, actives largely listed as inhibitors; 94,000 tested, 6.6% active; also: potency is read from the fitted curve at half-maximal effect; nearly all actives have a fitted effect of over 60% in size
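Luminescence from cellular ATP, measured with CellTiter-Glo, indicates HEK 293 viability. Cells plated at 250 cells/well are treated with compound for 48 or 72 hr at 37 degree Celsius before reagent addition.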
Luciferase inh = blocks purified firefly luciferase enzyme activity; AID 1347043; P08659; 76,000 tested, 2.5% active; purified P. pyralis luciferase, luminescence, biochemical; Potency, µM (top dose mostly 115 µM), actives largely listed as inhibitors; also: potency is read from the fitted curve at half-maximal effect; nearly all actives have a fitted effect of over 65% in size
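Luminescence read by CCD imaging after purified firefly luciferase (10nM final) was added to substrate buffer holding 10uM D-luciferin and 10uM ATP, pH 7.5, pre-dosed with compound.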
* marks the source's active call; other numbers are inactive results; i = inactive; u = inconclusive; x = not tested or not shown; ! = not confirmed by another sample; [ ] = another dose, or the depositor's remark. Unless noted, calls follow the shape of the dose curve; as a rule, active = well fitted curve in the direction sought with a large enough effect; inconclusive = small, poorly fitted or top-dose-only effect, or another doubt; inactive = no such curve, though single readings can be large; an effect the other way counts as inactive or inconclusive. Unless noted, % is scaled to controls: 0 for no effect and ±100 for the full control effect.

SMILES	IP6K1 inh	SNCA viab count	3T3 cytotox	SNCA expr inhib	HEK cytotox	Luciferase inh
CNC(=O)c1cc(C2CC2)nc2onc(C3CCN(C(=O)c4ccccc4)C3)c12 (centres undefined)	2	x	-21%	x	-11%	x
CC1(c2ccccc2)N(Cc2ccccc2C#N)C(=O)OC12CCN(C(=O)Cc1ccc(O)cc1)CC2 (centres undefined)	-11	-4%	11µM*	-13%	-23%	i
COc1ccccc1-c1ccc(CN2CCCCC2C(=O)N2CCC(c3ccccc3)CC2)cc1 (centres undefined)	12	x	40µM*	x	25µM*!	x
O=C(c1ccc2c(c1)OCO2)N1CC2(C1)C(=O)Nc1ccccc12	-16	-2%	i	-5%	i	x
CC1=C[C@@H](CN(C)C)[C@H](C(C)C)C[C@H]1Cc1nc2ncc(Cl)cc2[nH]1	-6	-14%[87.6 µM]	71µM*	6%[87.6 µM]	79µM*	i
O=C(Nc1cc(-c2ccccn2)nn1-c1ccccc1)c1ccccc1	3	2%	-17%	1%	-15%	x
Cc1ccc(C2=NC3(CCN(C(=O)c4ccccc4Cl)CC3)ON2)cc1	-12	-13%	-26%	71%	-25%	32µM*
COCC(=O)Nc1ccc(-c2noc([C@@H]3CCCN3CC(C)(C)C)n2)cn1	9	-23%[87.6 µM]	u	-5%[87.6 µM]	100µM*	i
O=C1CC(c2ccccc2)N(C(=O)CNC(=O)c2n[nH]c3ccccc23)CCCCCN1 (centres undefined)	-5	0%	-7%	70%	-6%	25µM*
Cc1ccc([S+](=O)([O-])N2CCCC(C(=O)N3CCC(N4Cc5cccn5C4=O)CC3)C2)cc1 (centres undefined)	-6	-3%	u	-23%	45µM*	x
COc1ccc(-c2cc(C(=O)NCCCc3ccccc3)c3cnn(C)c3n2)cc1	9	x	u	x	u	x
O=C(c1ccc(F)cc1)N1CCCC(C(=O)N2CCCC(c3nc4ccncc4[nH]3)C2)C1 (centres undefined)	-8	5%	-11%	21%	0%	x
CCOc1cc(=O)n2c(c1C(=O)Nc1ccc(F)c(F)c1)CCCC2	11	-12%	i	-6%	-5%	i
Cn1cccc1C(=O)N1CC(Oc2cccc(-c3nc(-c4ccccc4)no3)c2)C1	0	-18%	u	1%	45µM*	u
O=C(Nc1cccnc1)[C@@H]1C[C@H](c2ccc(F)cc2)N(Cc2ccccc2Cl)C1	9	-29%[87.6 µM]	45µM*	u	40µM*	i
COc1ccc(CNC(=O)[C@@H]2Cc3cn(Cc4cccnc4)c4cccc(c34)[C@H](CC(C)C)N2)cc1	20	-29%	u	u	35µM*	i
COc1ccccc1N1CCN(S(=O)(=O)c2c(C)sc3ncn(CC(=O)Nc4ccccc4F)c(=O)c23)CC1	4	3%	x	2.5µM*	x	x
Cc1cn2nnc(C(=O)NC3CCc4ccccc43)c2c(=O)[nH]1 (centres undefined)	13	0%	u	4%	u	i
O=C1COCC2(CN1Cc1ccccc1)CN(c1ccccc1)C2	13	2%[87.6 µM]	-16%[138 µM]	-13%[87.6 µM]	u	i
Cc1cccc(NC(=O)c2ccc3c(c2)N(C)C2CCCCN2C3=O)c1 (centres undefined)	5	12%[12.5 µM]	u	56%	u	28µM*
COc1ccc(-c2cn(C)c(=O)n3cc(COc4ccc(Cl)cc4)nc23)c(C)c1	-13	-14%[87.6 µM]	10µM*	-32%[87.6 µM]	u	i
CN(C)C[C@@H]1CN(S(C)(=O)=O)C[C@H]1NC(=O)c1ccc2nc[nH]c2c1	1	0%	2%	u	i	i
O=C(c1ccccc1Cl)N1CCN(c2cc(-c3ccccc3)[nH]n2)CC1	6	-4%	u	-15%	20µM*	i
CCC1c2nccn2CCCN1C(=O)COc1ccc(F)cc1 (centres undefined)	4	-8%	-6%	-17%	5%	i
O=C1OCC2(CCN(Cc3ccccc3O)C2)N1Cc1ccccc1 (centres undefined)	4	11%[87.6 µM]	u	u	u	i
SMILES	IP6K1 inh	SNCA viab count	3T3 cytotox	SNCA expr inhib	HEK cytotox	Luciferase inh
O=c1c2nc(Nc3cccc(F)c3)ccc2ncn1Cc1ccccc1	6	u	u	11%[87.6 µM]	79µM*	u
O=C(Nc1ccccc1)[C@H]1O[C@H](CCN2CCN(c3ccc(F)cc3)CC2)CC[C@@H]1O	20	-22%[87.6 µM]	u	-4%[87.6 µM]	u	i
CC1=C(CO)C(=O)O[C@@H]([C@@H](C)[C@H]2CC[C@H]3[C@@H]4C[C@H]5O[C@]56[C@@H](O)C=CC(=O)[C@]6(C)[C@@H]4CC[C@]23C)C1	x	6.8µM*	x	3µM*	x	x
CC(C)[C@H]1CN(CCC(=O)O)C[C@@H]1NC(=O)CCC1CCCC1	0	-16%	i	-12%	i	i
CC(C)C[C@@H]1N[C@H](C(=O)NC2CCC2)Cc2cn(Cc3ccncc3)c3cccc1c23	-2	-24%[87.6 µM]	79µM*	u	u	i
COc1ccc(C(=O)NC2CCN(c3nccc(Nc4ccc(C)cc4)n3)CC2)cc1	2	-27%	u	16%	35µM*	x
COc1ccc(-c2noc([C@@H]3CCCN3C3CCCCC3)n2)cn1	4	-5%[87.6 µM]	u	9%[87.6 µM]	u	i
Cc1ccccc1CN1CCc2ncc(C(=O)NCCC(C)C)n2CC1	-6	-5%[87.6 µM]	u	-19%[87.6 µM]	u	i
c1ccc(-c2nc3ccncc3[nH]2)nc1	1	0%[87.6 µM]	u	-23%[87.6 µM]	45µM*!	i
Cc1ccc2c(n1)O[C@@H](COCc1ccccc1)CN(Cc1ccc3c(c1)OCO3)C2=O	38	-14%[23.9 µM]	13µM*	1%[25.6 µM]	u	x
COc1ccccc1CN1CCC2(CC1)OC(=O)N(Cc1ccccc1F)C2(C)c1ccccc1 (centres undefined)	-11	u	28µM*	-23%	35µM*	i
Fc1cc(Nc2ncc(-c3ccccc3)c3c2OCC3)cc(N2CCOCC2)c1	-10	-6%[87.6 µM]	u	-4%[87.6 µM]	u	i
O=C(Nc1cccc(Cl)c1)N1CCCCC1c1noc(COCC2CC2)n1 (centres undefined)	-3	-14%	u	-22%	u	i
COC(=O)[C@@H]1C[C@H](NC(=O)CCCc2cccs2)CN1C	3	-8%	1%	8%	-16%	i
Cc1ccc(C2Cn3nnc(C(=O)N4CCC(C(=O)Nc5cccc(Cl)c5)CC4)c3CO2)cc1 (centres undefined)	4	-1%	u	82%	40µM*	28µM*
